# Results published in paper PMC12350791.
# Molecular target: HNRNPU (UniProt Q00839)
# Assay: cross-linking mass spectrometry
# Conditions: DSBSO, in cells or nuclear extract, not told apart
# Sequence of HNRNPU (Q00839 whole entry): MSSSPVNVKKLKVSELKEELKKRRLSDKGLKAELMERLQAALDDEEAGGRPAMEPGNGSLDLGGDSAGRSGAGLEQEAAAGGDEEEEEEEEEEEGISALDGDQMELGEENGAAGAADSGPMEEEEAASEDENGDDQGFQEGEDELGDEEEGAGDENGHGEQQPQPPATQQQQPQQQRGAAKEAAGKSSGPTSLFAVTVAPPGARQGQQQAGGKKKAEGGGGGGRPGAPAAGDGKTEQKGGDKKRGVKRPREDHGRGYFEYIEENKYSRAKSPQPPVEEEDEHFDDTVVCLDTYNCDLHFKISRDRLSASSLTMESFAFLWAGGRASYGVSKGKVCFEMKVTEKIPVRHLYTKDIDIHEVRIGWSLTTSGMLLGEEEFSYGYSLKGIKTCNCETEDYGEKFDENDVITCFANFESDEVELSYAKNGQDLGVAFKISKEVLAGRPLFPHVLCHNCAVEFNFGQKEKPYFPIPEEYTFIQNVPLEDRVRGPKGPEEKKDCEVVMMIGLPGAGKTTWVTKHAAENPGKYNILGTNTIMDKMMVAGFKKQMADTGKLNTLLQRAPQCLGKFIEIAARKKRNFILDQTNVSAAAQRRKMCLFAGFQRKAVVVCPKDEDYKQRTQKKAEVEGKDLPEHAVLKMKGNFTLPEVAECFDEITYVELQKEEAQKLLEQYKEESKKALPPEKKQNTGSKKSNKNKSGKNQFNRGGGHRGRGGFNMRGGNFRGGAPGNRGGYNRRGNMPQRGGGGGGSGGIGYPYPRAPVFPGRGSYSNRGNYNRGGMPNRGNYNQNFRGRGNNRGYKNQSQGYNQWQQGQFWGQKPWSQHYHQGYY
# Sequence of HNRNPR, O43390 (O43390 whole entry): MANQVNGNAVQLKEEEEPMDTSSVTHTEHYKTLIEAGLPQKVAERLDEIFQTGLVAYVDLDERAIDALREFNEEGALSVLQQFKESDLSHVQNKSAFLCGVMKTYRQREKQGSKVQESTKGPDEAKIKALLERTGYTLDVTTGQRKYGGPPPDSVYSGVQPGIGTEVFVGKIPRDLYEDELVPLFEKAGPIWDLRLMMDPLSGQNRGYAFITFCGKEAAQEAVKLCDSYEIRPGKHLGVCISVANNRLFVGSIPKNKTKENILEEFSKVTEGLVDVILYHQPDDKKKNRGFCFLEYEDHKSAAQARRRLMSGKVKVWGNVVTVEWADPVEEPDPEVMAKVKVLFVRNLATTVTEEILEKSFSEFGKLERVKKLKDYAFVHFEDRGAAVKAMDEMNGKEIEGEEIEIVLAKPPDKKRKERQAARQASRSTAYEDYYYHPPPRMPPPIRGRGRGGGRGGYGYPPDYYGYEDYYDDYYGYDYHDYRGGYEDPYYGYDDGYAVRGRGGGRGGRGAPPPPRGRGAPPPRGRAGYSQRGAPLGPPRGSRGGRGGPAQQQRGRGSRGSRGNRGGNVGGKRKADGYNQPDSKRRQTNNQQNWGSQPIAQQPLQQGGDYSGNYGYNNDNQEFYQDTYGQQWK
# Sequence of HNRNPDL, O14979 (O14979 whole entry): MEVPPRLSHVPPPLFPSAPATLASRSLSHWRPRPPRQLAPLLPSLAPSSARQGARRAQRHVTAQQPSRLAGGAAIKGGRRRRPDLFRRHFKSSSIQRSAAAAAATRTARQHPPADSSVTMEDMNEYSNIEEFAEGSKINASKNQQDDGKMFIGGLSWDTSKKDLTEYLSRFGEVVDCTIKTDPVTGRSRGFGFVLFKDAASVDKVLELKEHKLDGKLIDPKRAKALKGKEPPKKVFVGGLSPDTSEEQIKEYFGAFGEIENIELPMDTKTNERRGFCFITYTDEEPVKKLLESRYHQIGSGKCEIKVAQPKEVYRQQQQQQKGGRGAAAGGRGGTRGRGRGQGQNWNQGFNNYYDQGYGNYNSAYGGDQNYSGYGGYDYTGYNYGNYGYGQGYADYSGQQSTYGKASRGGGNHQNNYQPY
# Sequence of GART, P22102 (P22102 whole entry): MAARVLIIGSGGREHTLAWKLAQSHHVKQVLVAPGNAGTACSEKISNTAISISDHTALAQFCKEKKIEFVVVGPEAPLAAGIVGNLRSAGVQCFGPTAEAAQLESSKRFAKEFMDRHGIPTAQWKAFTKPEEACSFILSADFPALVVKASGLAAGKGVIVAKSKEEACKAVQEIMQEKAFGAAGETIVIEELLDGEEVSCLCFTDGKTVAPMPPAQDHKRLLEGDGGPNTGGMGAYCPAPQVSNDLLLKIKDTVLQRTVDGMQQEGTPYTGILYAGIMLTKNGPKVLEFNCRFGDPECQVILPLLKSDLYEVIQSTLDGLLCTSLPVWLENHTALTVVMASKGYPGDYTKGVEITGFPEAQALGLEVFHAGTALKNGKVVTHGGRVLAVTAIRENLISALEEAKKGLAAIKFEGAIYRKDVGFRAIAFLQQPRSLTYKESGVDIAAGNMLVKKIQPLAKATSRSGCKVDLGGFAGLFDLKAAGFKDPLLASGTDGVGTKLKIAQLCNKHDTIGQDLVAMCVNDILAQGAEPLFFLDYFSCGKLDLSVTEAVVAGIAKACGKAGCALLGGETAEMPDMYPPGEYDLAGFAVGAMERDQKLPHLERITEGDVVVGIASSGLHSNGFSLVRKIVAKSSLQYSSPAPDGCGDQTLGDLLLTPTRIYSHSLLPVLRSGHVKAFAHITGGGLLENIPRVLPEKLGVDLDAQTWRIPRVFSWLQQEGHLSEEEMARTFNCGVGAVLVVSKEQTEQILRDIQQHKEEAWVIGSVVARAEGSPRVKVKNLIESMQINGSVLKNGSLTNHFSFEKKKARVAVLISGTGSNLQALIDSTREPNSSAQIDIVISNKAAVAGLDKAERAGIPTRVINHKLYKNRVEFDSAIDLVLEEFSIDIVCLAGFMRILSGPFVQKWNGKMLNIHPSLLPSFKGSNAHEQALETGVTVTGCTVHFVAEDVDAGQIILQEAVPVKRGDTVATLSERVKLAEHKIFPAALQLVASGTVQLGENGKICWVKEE
row,Substance,cross-linked residues
1,"HNRNPR, O43390",K359 - K181
2,"GART, P22102",K251 - K331
3,"HNRNPDL, O14979",K302 - K352
